Measured values reported in PubChem BioAssay AID1159580 (chemical genetic matrix, 2015).
About 2,000 (36%) of roughly 5,500 compounds were called active. Inconclusive results (about 18%) are left out. No stated cut-off is given here; in the data, active means normalized growth mostly below about 0.91 (no sharp cut-off); inconclusive means no clear call, values can overlap the other calls; inactive means mostly above about 0.92. This is one part of the list.

Test: chemical genetic growth profiling, strain panel (AID 1159580);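 further: tested at 20 µM; growth read once vehicle control cultures reached saturation at 30 °C; 1 = growth at the plate median or of vehicle wells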
Conditions: growth OD

Measured: normalized growth

Cc1cc(=O)oc2cc(O)c(O)cc12
inactive: S. cerevisiae deletion strains, locus YJR043C, strain POL32, stronger effect = lower value 0.964 | S. cerevisiae deletion strains, locus YJR066W, strain TOR1, stronger effect = lower value 0.913 | S. cerevisiae deletion strains, locus YKL009W, strain mrt4, stronger effect = lower value 0.922 | S. cerevisiae deletion strains, locus YKL068W, stronger effect = lower value 1.01 | S. cerevisiae deletion strains, locus YKL085W, strain MDH1 (second series), stronger effect = lower value 1.02 | S. cerevisiae deletion strains, locus YKL085W, strain MDH1, stronger effect = lower value 1.02 | S. cerevisiae deletion strains, locus YKL160W, strain elf1, stronger effect = lower value 1 | S. cerevisiae deletion strains, locus YKL190W, strain CNB1, stronger effect = lower value 1.01 | S. cerevisiae deletion strains, locus YKR001C, strain vps1, stronger effect = lower value 0.934 | S. cerevisiae deletion strains, locus YKR026C, strain gcn3, stronger effect = lower value 0.994 | S. cerevisiae deletion strains, locus YKR091W, strain srl3, stronger effect = lower value 0.981 | S. cerevisiae deletion strains, locus YLL001W, strain dnm1, stronger effect = lower value 0.995 | S. cerevisiae deletion strains, locus YLL026W, stronger effect = lower value 0.989 | S. cerevisiae deletion strains, locus YLL041C, strain sdh2, stronger effect = lower value 0.986 | S. cerevisiae deletion strains, locus YLR027C, strain aat2, stronger effect = lower value 0.976 | S. cerevisiae deletion strains, locus YLR039C, strain RIC1, stronger effect = lower value 0.945 | S. cerevisiae deletion strains, locus YLR058C, strain SHM2, stronger effect = lower value 0.99 | S. cerevisiae deletion strains, locus YLR102C, strain apc9, stronger effect = lower value 1.01 | S. cerevisiae deletion strains, locus YLR113W, strain HOG1, stronger effect = lower value 0.954 | S. cerevisiae deletion strains, locus YLR221C, strain rsa3, stronger effect = lower value 0.986 | S. cerevisiae deletion strains, locus YLR258W, strain gsy2, stronger effect = lower value 1 | S. cerevisiae deletion strains, locus YLR262C, strain YPT6 (second series), stronger effect = lower value 0.962 | S. cerevisiae deletion strains, locus YLR262C, strain YPT6, stronger effect = lower value 1.01 | S. cerevisiae deletion strains, locus YLR268W, strain sec22, stronger effect = lower value 0.983 | S. cerevisiae deletion strains, locus YLR320W, strain mms22, stronger effect = lower value 0.987 | S. cerevisiae deletion strains, locus YLR330W, strain CHS5, stronger effect = lower value 1 | S. cerevisiae deletion strains, locus YLR342W, strain FKS1 (second series), stronger effect = lower value 0.992 | S. cerevisiae deletion strains, locus YLR342W, strain FKS1, stronger effect = lower value 1.01 | S. cerevisiae deletion strains, locus YLR357W, strain rsc2, stronger effect = lower value 1.01 | S. cerevisiae deletion strains, locus YLR370C, strain arc18, stronger effect = lower value 0.982 | S. cerevisiae deletion strains, locus YLR371W, strain rom2, stronger effect = lower value 1 | S. cerevisiae deletion strains, locus YLR384C, strain iki3, stronger effect = lower value 0.993 | S. cerevisiae deletion strains, locus YLR418C, strain cdc73, stronger effect = lower value 0.939 | S. cerevisiae deletion strains, locus YML016C, strain PPZ1, stronger effect = lower value 0.994 | S. cerevisiae deletion strains, locus YML032C, strain rad52, stronger effect = lower value 0.965 | S. cerevisiae deletion strains, locus YML120C, strain ndi1, stronger effect = lower value 1 | S. cerevisiae deletion strains, locus YML124C, strain tub3, stronger effect = lower value 1.01 | S. cerevisiae deletion strains, locus YMR058W, strain fet3, stronger effect = lower value 0.989 | S. cerevisiae deletion strains, locus YMR078C, strain ctf18, stronger effect = lower value 1 | S. cerevisiae deletion strains, locus YMR125W, strain sto1, stronger effect = lower value 1.04 | S. cerevisiae deletion strains, locus YMR129W, stronger effect = lower value 1 | S. cerevisiae deletion strains, locus YMR205C, strain PFK2, stronger effect = lower value 1.02 | S. cerevisiae deletion strains, locus YMR223W, strain ubp8, stronger effect = lower value 0.951 | S. cerevisiae deletion strains, locus YMR231W, strain pep5, stronger effect = lower value 0.998 | S. cerevisiae deletion strains, locus YMR307W, strain GAS1, stronger effect = lower value 1.01 | S. cerevisiae deletion strains, locus YNL067W, strain RPL9B, stronger effect = lower value 0.994 | S. cerevisiae deletion strains, locus YNL071W, strain lat1, stronger effect = lower value 0.988 | S. cerevisiae deletion strains, locus YNL128W, strain TEP1, stronger effect = lower value 1.01 | S. cerevisiae deletion strains, locus YNL183C, strain NPR1, stronger effect = lower value 0.902 | S. cerevisiae deletion strains, locus YNL209W, strain ssb2, stronger effect = lower value 1 | S. cerevisiae deletion strains, locus YNL233W, strain BNI4, stronger effect = lower value 0.961 | S. cerevisiae deletion strains, locus YNL248C, strain rpa49, stronger effect = lower value 0.941 | S. cerevisiae deletion strains, locus YNL250W, strain rad50, stronger effect = lower value 1.02 | S. cerevisiae deletion strains, locus YNL271C, strain bni1, stronger effect = lower value 0.993 | S. cerevisiae deletion strains, locus YNL298W, strain CLA4, stronger effect = lower value 0.961 | S. cerevisiae deletion strains, locus YNL307C, strain MCK1, stronger effect = lower value 0.989 | S. cerevisiae deletion strains, locus YNL322C, strain KRE1 (second series), stronger effect = lower value 0.995 | S. cerevisiae deletion strains, locus YNR049C, strain mso1, stronger effect = lower value 0.989 | S. cerevisiae deletion strains, locus YNR052C, strain pop2, stronger effect = lower value 0.974 | S. cerevisiae deletion strains, locus YOL006C, strain TOP1, stronger effect = lower value 0.805 | S. cerevisiae deletion strains, locus YOL012C, strain htz1 1.25 | S. cerevisiae deletion strains, locus YOL147C, strain pex11, stronger effect = lower value 0.993 | S. cerevisiae deletion strains, locus YOR001W, strain rrp6, stronger effect = lower value 0.967 | S. cerevisiae deletion strains, locus YOR061W, strain CKA2, stronger effect = lower value 1 | S. cerevisiae deletion strains, locus YOR069W, strain VPS5, stronger effect = lower value 1.01 | S. cerevisiae deletion strains, locus YOR070C, strain gyp1, stronger effect = lower value 0.99 | S. cerevisiae deletion strains, locus YOR080W, strain dia2, stronger effect = lower value 0.975 | S. cerevisiae deletion strains, locus YOR083W, strain WHI5, stronger effect = lower value 0.978 | S. cerevisiae deletion strains, locus YOR106W, strain vam3, stronger effect = lower value 0.993 | S. cerevisiae deletion strains, locus YOR136W, strain idh2, stronger effect = lower value 1 | S. cerevisiae deletion strains, locus YOR144C, strain elg1, stronger effect = lower value 1 | S. cerevisiae deletion strains, locus YOR184W, strain ser1, stronger effect = lower value 0.88 | S. cerevisiae deletion strains, locus YOR231W, strain MKK1, stronger effect = lower value 0.904 | S. cerevisiae deletion strains, locus YOR265W, strain rbl2, stronger effect = lower value 0.989 | S. cerevisiae deletion strains, locus YOR270C, strain vph1, stronger effect = lower value 0.893 | S. cerevisiae deletion strains, locus YOR290C, strain snf2, stronger effect = lower value 0.937 | S. cerevisiae deletion strains, locus YOR316C, strain cot1, stronger effect = lower value 1 | S. cerevisiae deletion strains, locus YPL051W, strain arl3, stronger effect = lower value 0.987 | S. cerevisiae deletion strains, locus YPL078C, strain atp4, stronger effect = lower value 0.992 | S. cerevisiae deletion strains, locus YPL106C, strain sse1, stronger effect = lower value 0.978 | S. cerevisiae deletion strains, locus YPL240C, strain hsp82, stronger effect = lower value 0.994 | S. cerevisiae deletion strains, locus YPL256C, strain CLN2, stronger effect = lower value 0.936 | S. cerevisiae deletion strains, locus YPR119W, strain clb2, stronger effect = lower value 1.01 | S. cerevisiae deletion strains, locus YPR141C, strain kar3, stronger effect = lower value 1.02 | S. cerevisiae deletion strains, locus YPR163C, strain tif3, stronger effect = lower value 1.02 | S. cerevisiae deletion strains, locus YPR167C, strain met16, stronger effect = lower value 0.981 | S. cerevisiae deletion strains, strain wtn01, stronger effect = lower value 0.988 | S. cerevisiae strains, strain wild type, stronger effect = lower value 1.01
